# Laboratory results reported in the supplement of paper PMC10849652.
# About 7,900 targets were measured; listed, in parts, are those with a hit and a random draw of the rest. About 0.6% of all pairs of compound and target were hits. Unmarked numbers belong to inactive results.
# Assays:
# Assay in all cases: log2 fold change, soluble protein after heating vs DMSO (PISA); higher = thermal stabilisation; K562 cells, 10 uM, 30 min; active = over 0.2 and 3.5 SD of the protein, either way, in both replicates (recomputed)
# erlotinib = compound: C#Cc1cccc(Nc2ncnc3cc(OCCOC)c(OCCOC)cc23)c1 [erlotinib]
# Procedure, shortened: (§1)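 For each measurement, 10 μM compound was applied for 30 min to K562 cells at 2×10^6 cells/mL. Aliquots were heated for 3 min across 48°C-58°C, pooled, and extracted in PBS with 0.5% NP-40 at 4°C; the supernatant after 21,000xg for 90 min was soluble protein. This was quantified by TMTpro 16plex LC-MS/MS with channel sums equalised, and thermal stability was reported relative to control samples from duplicates, on a log2 fold-change scale.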
# [1] = compound: C/C(=N\NC(=O)C1=CC(=CC=C1)S(=O)(=O)N2CCOCC2)/C3=C(C=CC(=C3)Cl)O
# Procedure, shortened: as §1
# [2] = compound: C1=CC(=C(C=C1Cl)C2=NC3=NC=CN=C3C(=N2)NC4=CC=NC=C4)F
# Procedure, shortened: as §1
# [3] = compound: C1=CC(=CC=C1C2=NC3=C(N2)C=C(C=C3)C(=O)N)OC4=CC=C(C=C4)Cl
# Procedure, shortened: as §1
# [4] = compound: C1=CC2=C(C=CC(=C2)/C=C\3/C(=O)NC(=NCC4=CC=CS4)S3)N=C1
# Procedure, shortened: as §1
# [5] = compound: C1=CC2=NC=CN=C2C=C1/C=C/3\C(=O)NC(=O)S3
# Procedure, shortened: as §1
# [6] = compound: C1=CC=C(C=C1)C2=NC(=C(N2)C3=CC=NC=C3)C4=CC(=C(C=C4)Cl)O
# Procedure, shortened: as §1
# [7] = compound: C1=CC=C2C(=C1)C3=NNC4=CC=CC(=C43)C2=O
# Procedure, shortened: as §1
# [8] = compound: C1CCN(C1)C(=O)NC2=CC=CC(=C2)NC3=NC=C(C(=N3)NCCC4=CN=CN4)Br
# Procedure, shortened: as §1
# [9] = compound: C1CN(CCC1(CC2=CC=C(C=C2)Cl)N)C3=NC=NC4=C3C=CN4
# Procedure, shortened: as §1
# IRAK-1-4 Inhibitor I = compound: C1COCCN1CCN2C3=CC=CC=C3N=C2NC(=O)C4=CC(=CC=C4)[N+](=O)[O-] [IRAK-1-4 Inhibitor I]
# Procedure, shortened: as §1
# ibrutinib = compound: C=CC(=O)N1CCC[C@@H](n2nc(-c3ccc(Oc4ccccc4)cc3)c3c(N)ncnc32)C1 [ibrutinib]
# Procedure, shortened: as §1
# [10] = compound: CC(=O)c1cnc2ccc(-c3cc(Cl)c(O)c(Cl)c3)nc2c1N[C@H]1CC[C@H](CN(C)C)CC1
# Procedure, shortened: as §1
# ralimetinib = compound: CC(C)(C)Cn1c(N)nc2ccc(-c3[nH]c(C(C)(C)C)nc3-c3ccc(F)cc3)nc21 [ralimetinib]
# Procedure, shortened: as §1
# [11] = compound: CC(C)(O)CC(=O)NCCn1ccc2ncnc(Nc3ccc(Oc4cccc(C(F)(F)F)c4)c(Cl)c3)c21
# Procedure, shortened: as §1
# [12] = compound: CC(C)C1=C2N=C(C=C(N2N=C1)NCC3=CC=CC=C3)NCCCCCCN
# Procedure, shortened: as §1
# [13] = compound: CC(C)C[C@@H](C=O)NC(=O)[C@H](CC(C)C)NC(=O)[C@H](CC(C)C)NC(=O)OCc1ccccc1
# Procedure, shortened: as §1
# pinometostat = compound: CC(C)N(C[C@H]1O[C@@H](n2cnc3c(N)ncnc32)[C@H](O)[C@@H]1O)[C@H]1C[C@@H](CCc2nc3cc(C(C)(C)C)ccc3[nH]2)C1 [pinometostat]
# Procedure, shortened: as §1
# [14] = compound: CC1=C(C(CC(=O)N1)C2=CC=C(C=C2)C(F)(F)F)C(=O)NC3=C(C=C4C(=C3)C=NN4)F
# Procedure, shortened: as §1
# [15] = compound: CC1=C(C2=C(C=C1)C(=O)C3=CC=CC=C3N2CCCN)C
# Procedure, shortened: as §1
# Sequence of UniProt P49642 (P49642 whole entry, looked up): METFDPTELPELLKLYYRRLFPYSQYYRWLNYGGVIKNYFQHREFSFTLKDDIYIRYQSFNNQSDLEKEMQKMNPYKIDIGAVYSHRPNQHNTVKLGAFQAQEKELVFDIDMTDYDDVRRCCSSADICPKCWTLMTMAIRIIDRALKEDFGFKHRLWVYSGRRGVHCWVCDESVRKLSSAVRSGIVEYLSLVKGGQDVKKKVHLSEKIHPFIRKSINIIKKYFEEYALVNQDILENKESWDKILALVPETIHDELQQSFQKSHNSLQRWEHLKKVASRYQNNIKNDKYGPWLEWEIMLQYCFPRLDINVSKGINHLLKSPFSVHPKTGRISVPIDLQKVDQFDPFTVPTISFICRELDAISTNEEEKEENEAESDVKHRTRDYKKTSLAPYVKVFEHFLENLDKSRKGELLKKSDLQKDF
# Sequence of UniProt O15355 (O15355 whole entry, looked up): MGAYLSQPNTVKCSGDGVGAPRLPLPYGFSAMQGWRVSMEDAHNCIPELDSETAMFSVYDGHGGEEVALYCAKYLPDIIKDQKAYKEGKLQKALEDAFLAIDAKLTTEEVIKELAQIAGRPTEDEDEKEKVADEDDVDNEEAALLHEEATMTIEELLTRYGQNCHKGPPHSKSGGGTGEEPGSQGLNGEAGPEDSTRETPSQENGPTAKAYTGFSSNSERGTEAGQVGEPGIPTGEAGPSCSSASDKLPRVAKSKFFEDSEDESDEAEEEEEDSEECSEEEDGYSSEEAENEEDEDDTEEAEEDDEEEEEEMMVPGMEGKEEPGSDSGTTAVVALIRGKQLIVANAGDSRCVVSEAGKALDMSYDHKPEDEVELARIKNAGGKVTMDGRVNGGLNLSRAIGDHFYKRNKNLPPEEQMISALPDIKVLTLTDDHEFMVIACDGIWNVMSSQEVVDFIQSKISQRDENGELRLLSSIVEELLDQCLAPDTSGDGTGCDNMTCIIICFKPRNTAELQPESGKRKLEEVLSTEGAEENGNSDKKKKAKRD
# Sequence of UniProt Q5H8A4 (Q5H8A4 whole entry, looked up): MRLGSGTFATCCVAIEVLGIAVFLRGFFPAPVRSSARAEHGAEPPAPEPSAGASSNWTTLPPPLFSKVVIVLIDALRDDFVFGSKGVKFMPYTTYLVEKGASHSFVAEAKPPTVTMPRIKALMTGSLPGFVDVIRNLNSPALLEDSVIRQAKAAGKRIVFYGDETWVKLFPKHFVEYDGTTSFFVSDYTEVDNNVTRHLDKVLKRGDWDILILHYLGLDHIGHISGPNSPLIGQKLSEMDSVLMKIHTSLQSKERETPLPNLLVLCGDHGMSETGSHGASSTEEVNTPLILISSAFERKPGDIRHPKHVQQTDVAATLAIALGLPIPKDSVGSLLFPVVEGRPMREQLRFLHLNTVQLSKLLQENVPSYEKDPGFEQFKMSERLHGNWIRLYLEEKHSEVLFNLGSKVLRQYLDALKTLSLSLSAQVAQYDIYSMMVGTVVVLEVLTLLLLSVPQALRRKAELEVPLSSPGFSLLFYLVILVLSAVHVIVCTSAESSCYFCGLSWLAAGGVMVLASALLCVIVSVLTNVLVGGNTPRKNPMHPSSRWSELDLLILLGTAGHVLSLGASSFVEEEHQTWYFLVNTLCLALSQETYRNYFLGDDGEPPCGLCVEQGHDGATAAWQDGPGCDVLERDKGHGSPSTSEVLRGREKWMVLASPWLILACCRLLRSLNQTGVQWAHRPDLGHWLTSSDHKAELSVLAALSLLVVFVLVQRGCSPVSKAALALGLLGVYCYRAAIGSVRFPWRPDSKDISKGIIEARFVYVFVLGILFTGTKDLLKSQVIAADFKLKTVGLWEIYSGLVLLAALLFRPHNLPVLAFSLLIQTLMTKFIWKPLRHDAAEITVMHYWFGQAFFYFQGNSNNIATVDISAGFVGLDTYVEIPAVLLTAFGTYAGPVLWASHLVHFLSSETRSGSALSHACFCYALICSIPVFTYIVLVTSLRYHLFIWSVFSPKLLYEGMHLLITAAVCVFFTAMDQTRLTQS
# Sequence of UniProt Q14997 (Q14997 whole entry, looked up): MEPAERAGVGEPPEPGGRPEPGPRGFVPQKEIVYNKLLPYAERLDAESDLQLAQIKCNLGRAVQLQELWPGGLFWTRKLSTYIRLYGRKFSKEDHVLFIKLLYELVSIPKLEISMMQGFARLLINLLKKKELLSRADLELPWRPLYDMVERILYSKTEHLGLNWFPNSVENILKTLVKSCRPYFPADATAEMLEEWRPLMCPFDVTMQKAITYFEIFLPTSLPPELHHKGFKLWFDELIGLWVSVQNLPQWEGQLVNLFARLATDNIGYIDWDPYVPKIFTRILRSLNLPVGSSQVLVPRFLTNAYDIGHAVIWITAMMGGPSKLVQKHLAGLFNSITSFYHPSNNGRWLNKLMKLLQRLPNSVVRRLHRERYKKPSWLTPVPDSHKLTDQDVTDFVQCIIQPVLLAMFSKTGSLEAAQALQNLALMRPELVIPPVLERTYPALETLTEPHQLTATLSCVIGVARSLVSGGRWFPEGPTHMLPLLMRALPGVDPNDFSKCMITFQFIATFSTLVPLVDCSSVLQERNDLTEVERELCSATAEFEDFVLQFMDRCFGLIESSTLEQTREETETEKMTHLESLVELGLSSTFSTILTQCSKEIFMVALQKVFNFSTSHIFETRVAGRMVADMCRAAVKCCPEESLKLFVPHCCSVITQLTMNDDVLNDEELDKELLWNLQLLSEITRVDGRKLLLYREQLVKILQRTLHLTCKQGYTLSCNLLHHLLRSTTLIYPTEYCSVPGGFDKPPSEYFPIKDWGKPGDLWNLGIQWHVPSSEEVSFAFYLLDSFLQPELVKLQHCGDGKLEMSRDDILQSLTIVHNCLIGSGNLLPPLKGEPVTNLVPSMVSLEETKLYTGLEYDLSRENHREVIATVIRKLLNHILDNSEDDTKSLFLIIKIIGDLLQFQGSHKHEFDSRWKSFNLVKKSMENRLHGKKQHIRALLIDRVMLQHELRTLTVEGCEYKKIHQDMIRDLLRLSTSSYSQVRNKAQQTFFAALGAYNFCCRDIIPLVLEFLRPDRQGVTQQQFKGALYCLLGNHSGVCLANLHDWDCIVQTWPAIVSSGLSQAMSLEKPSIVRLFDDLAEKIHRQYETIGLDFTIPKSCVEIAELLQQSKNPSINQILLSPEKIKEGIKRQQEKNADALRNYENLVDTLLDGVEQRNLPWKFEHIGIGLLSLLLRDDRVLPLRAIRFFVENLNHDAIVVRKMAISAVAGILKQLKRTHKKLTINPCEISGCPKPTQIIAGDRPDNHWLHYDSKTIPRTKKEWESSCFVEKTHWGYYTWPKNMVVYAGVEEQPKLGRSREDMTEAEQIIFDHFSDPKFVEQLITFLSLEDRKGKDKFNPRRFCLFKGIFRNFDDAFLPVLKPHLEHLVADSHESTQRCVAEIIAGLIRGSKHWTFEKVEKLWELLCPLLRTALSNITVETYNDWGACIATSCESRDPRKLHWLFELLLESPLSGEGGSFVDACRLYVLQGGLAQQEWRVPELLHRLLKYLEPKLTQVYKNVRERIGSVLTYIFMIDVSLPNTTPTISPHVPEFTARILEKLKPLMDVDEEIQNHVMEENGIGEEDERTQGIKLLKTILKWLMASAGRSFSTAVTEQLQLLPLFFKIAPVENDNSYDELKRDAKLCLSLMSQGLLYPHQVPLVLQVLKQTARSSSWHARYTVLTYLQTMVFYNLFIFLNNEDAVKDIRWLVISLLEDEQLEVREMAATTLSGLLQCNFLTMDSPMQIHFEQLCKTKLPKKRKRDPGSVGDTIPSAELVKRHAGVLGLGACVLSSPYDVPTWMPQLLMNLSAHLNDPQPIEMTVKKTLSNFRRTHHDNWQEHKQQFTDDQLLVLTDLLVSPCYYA
# Sequence of UniProt Q15366 (Q15366 whole entry, looked up): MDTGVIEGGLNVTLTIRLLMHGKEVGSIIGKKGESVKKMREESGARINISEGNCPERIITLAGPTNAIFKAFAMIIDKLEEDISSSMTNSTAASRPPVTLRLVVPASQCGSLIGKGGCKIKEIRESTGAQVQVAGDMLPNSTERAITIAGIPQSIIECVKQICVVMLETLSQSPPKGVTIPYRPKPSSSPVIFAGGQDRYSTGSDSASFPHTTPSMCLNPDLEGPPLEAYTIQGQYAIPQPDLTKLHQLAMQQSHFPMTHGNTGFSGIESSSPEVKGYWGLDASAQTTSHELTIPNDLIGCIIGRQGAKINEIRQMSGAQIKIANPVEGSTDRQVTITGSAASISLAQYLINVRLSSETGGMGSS
# Sequence of UniProt O15305 (O15305 whole entry, looked up): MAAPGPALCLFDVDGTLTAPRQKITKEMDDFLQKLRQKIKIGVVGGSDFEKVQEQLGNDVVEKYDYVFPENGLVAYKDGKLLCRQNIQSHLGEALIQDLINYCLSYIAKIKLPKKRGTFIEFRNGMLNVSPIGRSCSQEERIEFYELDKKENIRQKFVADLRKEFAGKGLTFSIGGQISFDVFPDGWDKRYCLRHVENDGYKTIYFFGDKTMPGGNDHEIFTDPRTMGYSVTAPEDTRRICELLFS
# Sequence of UniProt Q9BTU6 (Q9BTU6 whole entry, looked up): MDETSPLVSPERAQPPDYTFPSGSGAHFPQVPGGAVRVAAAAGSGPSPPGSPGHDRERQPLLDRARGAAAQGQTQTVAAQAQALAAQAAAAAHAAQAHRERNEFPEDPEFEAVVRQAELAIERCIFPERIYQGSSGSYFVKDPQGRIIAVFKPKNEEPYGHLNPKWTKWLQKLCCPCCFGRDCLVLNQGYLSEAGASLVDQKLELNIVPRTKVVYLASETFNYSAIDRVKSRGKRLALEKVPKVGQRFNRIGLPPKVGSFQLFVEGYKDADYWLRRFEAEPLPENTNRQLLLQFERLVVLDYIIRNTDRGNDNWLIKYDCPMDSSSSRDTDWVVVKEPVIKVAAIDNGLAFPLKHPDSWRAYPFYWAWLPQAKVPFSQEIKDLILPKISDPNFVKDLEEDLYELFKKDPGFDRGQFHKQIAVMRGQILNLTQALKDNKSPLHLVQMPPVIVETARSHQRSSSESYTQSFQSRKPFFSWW
Target,log2 fold change (erlotinib),log2 fold change [1],log2 fold change [2],log2 fold change [3],log2 fold change [4],log2 fold change [5],log2 fold change [6],log2 fold change [7],log2 fold change [8],log2 fold change [9],log2 fold change (IRAK-1-4 Inhibitor I),log2 fold change (ibrutinib),log2 fold change [10],log2 fold change (ralimetinib),log2 fold change [11],log2 fold change [12],log2 fold change [13],log2 fold change (pinometostat),log2 fold change [14],log2 fold change [15]
PARP1 (UniProt P09874),0.076,0.135,0.042,-0.005,0.098,-0.042,0.137,0.35,-0.078,-0.042,-0.068,-0.027,-0.052,0.039,0.108,-0.068,0.018,-0.009,-0.004,0.578 (active)
PI4K2A (UniProt Q9BTU6),-0.037,-0.01,0.01,0.019,0.021,0.071,-0.029,0.01,-0.002,0.046,0.01,-0.018,-0.026,-0.072,-0.062,-0.158,-0.002,-0.024,-0.005,-0.006
PPM1G (UniProt O15355),0.117,0.118,0.009,-0.017,0.024,0.035,-0.052,-0.022,-0.011,-0.065,-0.095,-0.102,-0.098,-0.044,-0.17,-0.223,0.088,-0.067,-0.121,-0.002
PCBP2 isoform 3 (UniProt Q15366),-0.01,0.087,0.038,-0.039,0.019,0.025,0.063,0.017,-0.039,0.01,-0.065,-0.048,-0.056,0.017,-0.067,-0.211,-0.029,-0.049,-0.013,0.025
POM121 (UniProt Q96HA1),-0.013,-0.075,-0.127,0.033,0.118,-0.008,-0.137,-0.185,-0.087,-0.106,-0.022,0.005,-0.164,0.083,0.016,-0.241,0.178,0.065,-0.042,-0.057
PARN (UniProt O95453),0,0.052,0.08,-0.008,-0.028,0.034,-0.019,-0.001,-0.02,0.109,0.002,-0.047,-0.092,-0.013,-0.02,-0.025,0.018,-0.018,0.01,0.033
PIGG (UniProt Q5H8A4),-0.002,0.016,-0.009,0.027,0.023,0.014,-0.013,-0.003,-0.016,0.067,0.004,-0.039,-0.032,0.168,0.015,-0.046,0.005,0.027,0.011,0.018
POLR3D (UniProt P05423),0.068,-0.665 (active),-0.087,-0.031,-0.733 (active),-0.022,0.076,-0.004,-0.005,0.372,-0.017,0.766,0.022,0.043,-0.1,-0.158,-0.002,0.109,0.012,0.009
PCYT1B (UniProt Q9Y5K3),0.05,0.068,-0.043,0.023,0.078,0.079,-0.066,0.004,0.01,-0.003,0.014,-0.029,-0.072,0.011,0.001,-0.172,0.027,-0.011,0.058,-0.12
PSME4 (UniProt Q14997),-0.011,0.017,-0.028,0.065,0.055,0.022,-0.007,0.027,0.008,0.014,0.003,-0.022,-0.023,-0.024,-0.097,-0.043,0.271 (active),0.068,0.023,0.105
PRIM1 (UniProt P49642),0.005,0.011,-0.044,0.049,-0.005,0.027,-0.09,0.061,-0.033,-0.074,-0.066,-0.035,0.007,0.048,-0.079,-0.319 (active),0.046,0.114,0.026,-0.006
PCNT (UniProt O95613),0.284,-0.138,-0.095,-0.099,0.15,-0.023,-0.079,-0.097,0.065,-0.021,0.085,-0.078,-0.079,-0.113,-0.021,0.053,0.229,0.069,0.077,-0.018
PTPN23 (UniProt Q9H3S7),0.092,0.158,-0.007,-0.048,0.041,0.018,0,0.006,-0.048,-0.029,-0.008,-0.052,-0.044,0.013,-0.061,-0.095,0.038,-0.009,-0.036,0.046
PFAS (UniProt O15067),-0.011,0.141,0.066,0.205,0.034,-0.22,0.087,0.068,-0.01,-0.146,-0.055,0.065,-0.217,-0.003,0.02,0.131,-0.055,-0.02,0.039,0.17
POLR2C (UniProt P19387),0.05,0.037,-0.006,-0.051,-0.038,-0.053,0.172,0.001,0.117,0,-0.041,-0.025,0.227,0.102,0.003,0.058,0.042,0.065,-0.016,-0.025
PMM2 (UniProt O15305),0.03,-0.034,0.008,-0.02,0.023,0.003,-0.014,-0.019,-0.004,0.05,0.025,-0.025,0.012,-0.1,0.009,0.089,-0.032,-0.029,0.012,-0.015
